# Compound activity (PubChem)
# MITF primary = inhibitors of human MITF | O75030 | AlphaScreen MITF homodimerization, bead proximity signal | inhibition, % at 2.6 µM | actives 0.91% (n = 650,000) | AID 1259374; in the data active = inhibition above about 50%;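 also: 0% = vehicle wells with protein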
# FBW7 act = human FBW7 E3 ligase activation, primary screen; normalized activity (activation), % at 26.1 µM; AlphaScreen FBW7–phospho-cyclin E peptide binding, activator screen; AID 1259310; actives 0.13% (n = 650,000); in the data active = normalized activity above about 1.9%;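 also: purified mutant Fbw7 with reduced substrate affinity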
# GPR151 activ = activators of human GPR151; Q8TDV0; PathHunter beta-arrestin GPR151 cells, luminescence; activation, % at 11.2 µM; actives 1% (n = 650,000); AID 1508602; in the data active = activation above about 4.9%;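 also: 0% = median of compound wells and 100% = cells with positive control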
# Target sequence (Q8TDV0 whole entry, looked up): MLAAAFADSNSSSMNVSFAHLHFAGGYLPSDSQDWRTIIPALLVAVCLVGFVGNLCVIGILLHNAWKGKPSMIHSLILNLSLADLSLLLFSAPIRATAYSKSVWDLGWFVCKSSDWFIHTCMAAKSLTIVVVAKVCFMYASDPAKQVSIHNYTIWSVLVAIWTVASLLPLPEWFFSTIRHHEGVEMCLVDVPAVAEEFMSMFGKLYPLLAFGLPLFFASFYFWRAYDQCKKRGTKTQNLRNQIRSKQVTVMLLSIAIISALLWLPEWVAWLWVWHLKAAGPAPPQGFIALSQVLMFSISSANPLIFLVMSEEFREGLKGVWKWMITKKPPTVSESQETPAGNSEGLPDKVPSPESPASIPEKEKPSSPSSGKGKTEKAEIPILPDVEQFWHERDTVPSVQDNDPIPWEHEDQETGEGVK
# TEAD-YAP inh = TEAD-YAP interaction inhibition; AID 1259422; actives 1.4% (n = 640,000); inhibition, % at 9.12 µM; HEK-TIYL cells, TEAD-Gal4/YAP UAS-luciferase luminescence; in the data active = inhibition above about 32%;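 also: 0% = median of test compound wells and 100% = reference inhibitor wells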
# GPR151 confirm = confirmation of human GPR151 activators; GPR151 PathHunter beta-arrestin cells, luminescence, 90 min; % of EA-reagent control over plate median; activation, % at 11.2 µM; shares compounds with GPR151 activ; 6,700 tested, under 10 active;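 active = mean percent activation across replicates above the confirmation screen cutoff of 4.91%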
# GPR119 counter = activates human GPR119 in a GPR151 counter-screen; shares compounds with GPR151 activ; activation, % at 11.2 µM; actives 0.3% (n = 6,700); GPR119 PathHunter beta-arrestin cells, luminescence, 90 min; 0 = compound-well median, 100 = enzyme-acceptor control;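 active = mean percent activation in the counterscreen above 29.09%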;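 also: counterscreen on off-target GPR119 to flag nonselective hits from the GPR151 activator screen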
# * hit, by the source's call; . = no result given; ! = not active in a repeat. Compounds with a hit are over-represented: about 3.4% of the library has one in this group of screens.
SMILES,MITF primary,FBW7 act,GPR151 activ,TEAD-YAP inh,GPR151 confirm,GPR119 counter
Cc1cc(C(C)(C)C)cc(S(=O)(=O)Nc2ccc3c(c2)C(=O)NC3=O)c1C,-13,0,6.2*,-11,0,-6
Cc1ccc(NC(=O)COc2ccccc2C(=O)NC(C)c2ccccc2)cc1[N+](=O)[O-] (stereo unspecified),17,0,7.1*,10,0,-13
O=C(c1ccco1)N1CCC(c2nc3c(nnn3Cc3ccccc3Cl)c(=O)[nH]2)CC1,5,1,5.7*,9,1,13
CN(C)C(=O)CSc1nc2ccccc2n1CC(=O)NC(C)(C)C,-4,0,1,-5,.,.
O=C(O)[C@H]1/C(=C/CO)O[C@@H]2CC(=O)N21,-1,0,4.9*!,-7,0,3
CCOC(=O)N1CCN(c2cccc(C)c2C)CC1,0,0,-1,1,.,.
COc1ccc(NC(=O)c2ccc(N3C(=O)c4cccc([N+](=O)[O-])c4C3=O)cc2)cc1,17,1,0,-1,.,.
CC(NC(=O)Nc1ccc(F)cc1F)c1ccc2c(c1)OCO2 (stereo unspecified),7,0,7.2*,-5,1,0
Cc1cc(C)c(NC(=O)c2cc([N+](=O)[O-])ccc2N2CCOCC2)c(C)c1,-4,0,0,2,.,.
COc1cccc2cc(C(=O)c3ccc([N+](=O)[O-])cc3)oc12,10,0,7.3*,-13,0,-10
CC(C)c1c(C(=O)Nc2ccccc2)c(-c2ccccc2)c(-c2ccc(F)cc2)n1CC[C@@H](O)C[C@@H](O)CC(=O)O,-4,0,5.2*,.,0,-15
C1CN(c2nc3nonc3nc2N2CCSCC2)CCO1,4,0,8.9*,0,1,-1
COC(=O)C1=C(C)NC(C)=C(C(=O)OC)C1c1ccc(Cl)cc1Cl,-7,0,0,1,.,.
CC(C)C1C2CCC(C2)C1N (stereo unspecified),10,0,5.3*!,0,-1,-11
CC(=O)c1ccc(-c2ccc(/C=C(\C#N)C(N)=S)o2)cc1,-12,0,0,0,.,.
Cc1ccc(/C=C2/Sc3ccc(C(=O)NCCCOC(C)C)cc3NC2=O)cc1,5,0,0,2,.,.
O=C(CN1C(=O)[C@@H]2CCCN2C(=O)c2ccccc21)Nc1ccccc1F,4,0,-1,8,.,.
COc1ccccc1OCCn1cc(/C=C(\C#N)C(=O)NC2CC2)c2ccccc21,5,0,5.6*,13,0,-7
COc1cc(N(C)C)c([N+](=O)[O-])cc1C(=O)NCCN1CCN(c2ccccc2)CC1,8,1,5.8*,3,1,-1
NC(=O)C1CCN(C(=O)Cc2ccc(Cl)cc2Cl)CC1,-1,0,1,-8,.,.
CC(=O)Nc1ccc(NC(=O)c2cccc(N3CCCC3CO)n2)cc1 (stereo unspecified),-6,0,5.6*,9,0,-4
CC(=O)c1c(C)[nH]c2ccccc2c1=O,-1,0,1,-6,.,.
CCN(CC(=O)NC(C)C)C(=O)C(CCSC)NC(=O)c1cccc(C)c1 (stereo unspecified),-9,0,6.3*,3,1,-2
O=C(NC1CCCCC1)c1ccc(F)c(F)c1,-10,0,5.8*,8,0,-18
O=C(CN1C(=O)CCC1=O)Nc1nc(-c2ccc3c(c2)CCCC3)cs1,9,0,1,-5,.,.
COc1ccc(C2CC(c3ccccc3OC(F)F)Nc3ncnn32)cc1 (stereo unspecified),-5,0,1,4,.,.
O=C(CCOc1ccccc1)Nc1ccnn1C1CCN(C(=O)CCc2ccccc2)CC1,1,0,5.7*,-6,0,5
CCCCn1c(C)nc2c(sc3nc4c(cc32)COC(C)(C)C4)c1=O,20,0,9.0*,-34,1,1
O=C(Nn1c(Cc2cccs2)nc2ccccc2c1=O)c1ccc(F)cc1F,-3,0,-1,-10,.,.
O=C(CSc1ccsc1[N+](=O)[O-])N1CCN(c2ccccn2)CC1,-3,0,5.3*,-3,-1,-2
